Records with an inconclusive call do not appear. Active and inactive are the calls of the source. Unless noted, calls follow the shape of the dose curve; as a rule, active = well fitted curve in the direction sought with a large enough effect; inconclusive = small, poorly fitted or top-dose-only effect, or another doubt; inactive = no such curve, though single readings can be large; an effect the other way counts as inactive or inconclusive.
Assays:
[1] = NCATS anti-infectives library activity on HEK293 viability as a counter-qHTS vs the C. elegans viability qHTS (AID 1745854); also: % is scaled to controls: 0 for no effect and ±100 for the full control effect
Summary of the method: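 CellTiter-Glo luminescence, read on a CCD imager, scored viability of HEK293 cells after 24 hr compound exposure at 37C. Library tested in several concentrations, 1:5 steps, up to 41.7 uM; digitonin served as control.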

[2] = Viability counterscreen for antagonist of constitutive androstane receptor (CAR) against the NCATS DSHEA and TCM libraries (AID 1794837);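 also: compound exposure lasted 24 h before viability reading; 0% is about no effect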
Summary of the method: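 Counterscreen performed in a 1536-well qHTS format using HepG2-CYP2B6-hCAR cells; samples titrated in the presence of 48 uM CITCO, with viability measured fluorometrically (405/540 nm) after 24 h.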

[3] = Viability counterscreen for agonist of constitutive androstane receptor (CAR) against the NCATS DSHEA and TCM libraries (AID 1794838); also: 0% is about no effect
Summary of the method: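 Multiplexed counterscreen: after 24 h compound exposure with 0.75 uM PK11195, HepG2-CYP2B6-hCAR viability was quantified fluorimetrically (CellTiter-Fluor, 405/540 nm) prior to the ONE-Glo luciferase read.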

[4] = biological target: Nuclear receptor subfamily 1 group I member 3 (Homo sapiens) (UniProt Q14994); test: Primary qHTS for agonist of constitutive androstane receptor (CAR) against the NCATS DSHEA and TCM libraries (AID 1794839);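 also: HepG2 cells expressing human CAR with a CYP2B6 reporter plus PK11195 antagonist; luciferase reporter luminescence read with ONE-Glo; 0% is about no effect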
Nuclear receptor subfamily 1 group I member 3 (Homo sapiens), sequence (Q14994 whole entry, looked up): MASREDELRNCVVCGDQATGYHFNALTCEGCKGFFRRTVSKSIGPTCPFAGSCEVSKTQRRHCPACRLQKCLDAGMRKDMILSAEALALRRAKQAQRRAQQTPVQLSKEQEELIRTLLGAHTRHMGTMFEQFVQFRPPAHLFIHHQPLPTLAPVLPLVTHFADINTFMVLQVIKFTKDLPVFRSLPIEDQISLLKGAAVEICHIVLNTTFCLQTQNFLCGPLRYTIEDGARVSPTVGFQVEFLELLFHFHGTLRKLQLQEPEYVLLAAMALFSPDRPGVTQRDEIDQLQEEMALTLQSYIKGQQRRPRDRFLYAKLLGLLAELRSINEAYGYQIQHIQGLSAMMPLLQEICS
Summary of the method: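 Concentration–response screen in HepG2-CYP2B6-hCAR cells under 0.75 µM PK11195; 24 h exposure; luminescent reporter signal with multiplexed fluorescent viability.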

[5] = HepG2 viability counterscreen (readout 2: ATP content) against the NCATS DSHEA and TCM libraries (AID 1794840);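 also: HepG2 cells exposed to substances for about 24 h; 0% is about no effect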
Summary of the method: (§1)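 After HepG2 cells attach for ~4 h, substances are added and incubated ~24 h at 37C, 5% CO2. GF-AFC fluorescence then CellTiter-Glo luminescence give protease and ATP readouts.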

[6] = HepG2 viability counterscreen (readout 1: protease activity) against the NCATS DSHEA and TCM libraries (AID 1794841);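 also: cells exposed to compounds for about 24 h before the protease read; 0% is about no effect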
Summary of the method: as §1

[7] = biological target: Cytochrome P450 3A4 (Homo sapiens) (UniProt P08684); test: qHTS for inhibitors of CYP3A4 against the NCATS DSHEA and TCM libraries (AID 1919971); also: potency is read from the fitted curve at half-maximal effect
Cytochrome P450 3A4 (Homo sapiens), sequence (P08684 whole entry, looked up): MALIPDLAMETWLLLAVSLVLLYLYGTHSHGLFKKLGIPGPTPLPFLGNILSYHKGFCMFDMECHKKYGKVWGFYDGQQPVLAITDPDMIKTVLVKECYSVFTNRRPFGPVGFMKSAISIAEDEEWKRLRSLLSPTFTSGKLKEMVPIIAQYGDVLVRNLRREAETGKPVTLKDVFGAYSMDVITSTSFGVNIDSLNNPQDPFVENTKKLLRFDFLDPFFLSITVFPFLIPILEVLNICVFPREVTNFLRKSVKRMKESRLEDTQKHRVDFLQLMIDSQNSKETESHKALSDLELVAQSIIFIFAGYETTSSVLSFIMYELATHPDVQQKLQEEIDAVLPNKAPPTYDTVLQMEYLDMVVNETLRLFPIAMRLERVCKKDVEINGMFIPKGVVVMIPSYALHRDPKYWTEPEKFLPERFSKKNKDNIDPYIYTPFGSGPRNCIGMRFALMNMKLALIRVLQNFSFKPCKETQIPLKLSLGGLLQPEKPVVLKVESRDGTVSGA
Summary of the method: (§2)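 Substances were tested against enzyme with a pro-luciferin substrate; minus-enzyme wells served as background. After NADPH-initiated oxidation (30-45 min, RT), light was generated with P450-Glo reagent.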

[8] = biological target: Cytochrome P450 2D6 (Homo sapiens) (UniProt P10635); test: qHTS for inhibitors of CYP2D6 against the NCATS DSHEA and TCM libraries (AID 1919972); also: potency is read from the fitted curve at half-maximal effect
Cytochrome P450 2D6 (Homo sapiens), sequence (P10635 whole entry, looked up): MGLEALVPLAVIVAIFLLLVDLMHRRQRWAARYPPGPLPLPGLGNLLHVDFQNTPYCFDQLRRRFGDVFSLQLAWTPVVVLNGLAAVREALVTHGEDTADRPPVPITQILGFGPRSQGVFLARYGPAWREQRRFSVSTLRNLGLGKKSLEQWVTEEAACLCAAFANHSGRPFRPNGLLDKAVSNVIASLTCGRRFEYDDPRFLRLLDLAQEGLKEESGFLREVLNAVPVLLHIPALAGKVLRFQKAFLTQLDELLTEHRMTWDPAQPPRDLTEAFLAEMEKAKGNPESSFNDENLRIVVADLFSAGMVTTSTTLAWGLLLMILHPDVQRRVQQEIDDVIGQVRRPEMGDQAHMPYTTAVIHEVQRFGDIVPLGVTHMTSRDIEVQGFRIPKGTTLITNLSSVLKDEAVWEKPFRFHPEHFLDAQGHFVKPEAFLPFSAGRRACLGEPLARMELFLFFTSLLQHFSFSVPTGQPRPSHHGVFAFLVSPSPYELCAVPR
Summary of the method: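 qHTS, concentration–response format with most substances from 19.5 nM. CYP2D6 + pro-luciferin substrate, 15 min with compound, then 1x NADPH regen, 30–45 min RT dark. Glo detection 30 min, luminescence. Quinidine control.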

[9] = biological target: Cytochrome P450 2C9 (Homo sapiens) (UniProt P11712); test: qHTS for inhibitors of CYP2C9 against the NCATS DSHEA and TCM libraries (AID 1919973); also: potency is read from the fitted curve at half-maximal effect
Cytochrome P450 2C9 (Homo sapiens), sequence (P11712 whole entry, looked up): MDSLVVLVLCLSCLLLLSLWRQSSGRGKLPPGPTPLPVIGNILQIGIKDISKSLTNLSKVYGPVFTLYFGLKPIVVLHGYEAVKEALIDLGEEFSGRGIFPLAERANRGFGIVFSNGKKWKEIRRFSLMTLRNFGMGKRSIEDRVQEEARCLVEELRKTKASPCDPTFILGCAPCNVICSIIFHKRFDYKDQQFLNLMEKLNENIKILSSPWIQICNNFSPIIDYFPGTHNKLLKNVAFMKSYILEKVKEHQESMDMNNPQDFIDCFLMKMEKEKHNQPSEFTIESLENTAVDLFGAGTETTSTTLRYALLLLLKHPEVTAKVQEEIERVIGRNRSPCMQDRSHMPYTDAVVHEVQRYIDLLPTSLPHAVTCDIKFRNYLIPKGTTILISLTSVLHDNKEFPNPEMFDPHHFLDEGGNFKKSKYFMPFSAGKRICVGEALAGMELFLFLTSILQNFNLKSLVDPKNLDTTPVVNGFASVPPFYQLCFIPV
Summary of the method: as §2

[10] = biological target: Cytochrome P450 2C19 (Homo sapiens) (UniProt P33261); test: qHTS for inhibitors of CYP2C19 against the NCATS DSHEA and TCM libraries (AID 1919974);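 also: luminescence from luciferin released by CYP2C19 oxidation of a pro-luciferin substrate; potency is read from the fitted curve at half-maximal effect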
Cytochrome P450 2C19 (Homo sapiens), sequence (P33261 whole entry, looked up): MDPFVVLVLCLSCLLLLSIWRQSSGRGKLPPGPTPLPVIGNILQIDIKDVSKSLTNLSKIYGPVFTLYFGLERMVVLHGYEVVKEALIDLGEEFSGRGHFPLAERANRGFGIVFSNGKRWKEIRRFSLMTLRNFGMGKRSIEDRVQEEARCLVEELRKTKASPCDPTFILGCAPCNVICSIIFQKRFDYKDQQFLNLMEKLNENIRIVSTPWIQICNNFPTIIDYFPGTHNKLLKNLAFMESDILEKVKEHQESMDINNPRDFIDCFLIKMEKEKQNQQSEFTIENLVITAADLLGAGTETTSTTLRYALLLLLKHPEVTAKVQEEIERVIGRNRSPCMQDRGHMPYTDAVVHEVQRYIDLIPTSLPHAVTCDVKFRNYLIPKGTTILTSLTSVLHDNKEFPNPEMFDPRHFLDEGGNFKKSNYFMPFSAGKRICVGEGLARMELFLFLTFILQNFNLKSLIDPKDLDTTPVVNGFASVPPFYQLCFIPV
Summary of the method: as §2

[11] = qHTS Counterscreen for compound interference against the NCATS DSHEA and TCM libraries (AID 1919978); conditions: firefly luciferase detection reagent interference, luminescence;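 also: compounds preincubated with 1 µM D-luciferin or buffer before detection reagent; % of control where 0% means no effect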
Summary of the method: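 Interference check: test samples were incubated with D-luciferin (final 1 uM) or buffer only for 15 min, room temperature, in a qHTS titration up to 39.8 uM, then developed with detection reagent and read by luminescence.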

[12] = Dual reporter qHTS for agonist of Pregnane X Receptor (hPXR) against the NCATS DSHEA and TCM libraries: Fluorescence readout (AID 1920058); also: 0% is about no effect
Summary of the method: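 Fluorescence read-out for cell viability: CellTiter-Fluor, 1 h at 37 °C, Ex/Em 405/540 nm. This followed ~24 h treatment of hPXR-Luc HepG2 cells with substances in agonist mode.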

[13] = biological target: Nuclear receptor subfamily 1 group I member 2 (Homo sapiens) (UniProt O75469); test: Dual reporter qHTS for agonist of Pregnane X Receptor (hPXR) against the NCATS DSHEA and TCM libraries: Luminescence readout (AID 1920059); also: 0% is about no effect
Nuclear receptor subfamily 1 group I member 2 (Homo sapiens), sequence (O75469 whole entry, looked up): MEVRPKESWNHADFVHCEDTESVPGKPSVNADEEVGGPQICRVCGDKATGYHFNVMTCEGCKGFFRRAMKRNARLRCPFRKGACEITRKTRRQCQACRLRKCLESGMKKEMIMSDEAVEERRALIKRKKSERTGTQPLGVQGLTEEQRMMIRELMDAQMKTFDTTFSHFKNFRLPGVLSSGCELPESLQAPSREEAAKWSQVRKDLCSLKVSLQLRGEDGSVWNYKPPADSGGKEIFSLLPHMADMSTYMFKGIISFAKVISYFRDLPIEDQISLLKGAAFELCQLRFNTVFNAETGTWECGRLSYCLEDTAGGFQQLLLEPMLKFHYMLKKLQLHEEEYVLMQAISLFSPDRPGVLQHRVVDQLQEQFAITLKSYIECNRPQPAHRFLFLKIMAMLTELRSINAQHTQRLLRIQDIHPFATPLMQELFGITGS
Summary of the method: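 Luminescent PXR reporter read (ONE-Glo) after a CellTiter-Fluor viability read, following 24 h, 37C treatment of HepG2 cells stably carrying hPXR-Luc.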

[14] = biological target: Nuclear receptor subfamily 1 group I member 2 (Homo sapiens) (UniProt O75469); test: Dual reporter qHTS for antagonist of Pregnane X Receptor (hPXR) against the NCATS DSHEA and TCM libraries: Luminescence Readout (AID 1920060);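 also: HepG2 cells carrying hPXR luciferase reporter stimulated with rifampicin at 2 µM; 0% is about no effect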
Summary of the method: (§3)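 Antagonist mode: rifampicin 2 uM final co-added with compounds to hPXR-LucHepG2 cells for 24 h at 37C. Viability by CellTiter-Fluor, Ex/Em 405/540 nm, 1 h; reporter by ONE-Glo luminescence.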

[15] = Dual reporter qHTS for antagonist of Pregnane X Receptor (hPXR) against the NCATS DSHEA and TCM libraries: Fluorescence Readout (AID 1920061); also: 0% is about no effect
Summary of the method: as §3

[16] = NCATS anti-infectives library activity on the primary C. elegans qHTS viability assay (AID 1745855; calls by dose curve; also: potency is read from the fitted curve at half-maximal effect)
Summary of the method: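 Titration-based screen in worms: eggs hatched overnight in M9, L1 larvae fed TOP10 capsules in S medium with compound, incubated 21 °C for 7 days; fluorescent objects gated by size and intensity at days 0, 3 and 7.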

[17] = biological target: Glutathione peroxidase 1 (Homo sapiens) (UniProt P07203); test: Primary qHTS Assay for Inhibitors of Recombinant Selenoprotein Glutathione Peroxidase 1 (GPX1) (AID 1845191); also: nearly all actives have a fitted effect of over 65% in size
Summary of the method: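 NADPH consumption tracked by fluorescence at 340/450 nm between t=0 and t=15 min, room temperature. Final mix: 10 nM GPX1, 100 nM glutathione reductase, 1 mM GSH, 0.5 mM NADPH, 0.5 mM cumene hydroperoxide, 0.01% BSA; 30 min compound–enzyme preincubation.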

[18] = biological target: Phospholipid hydroperoxide glutathione peroxidase GPX4 (Homo sapiens) (UniProt P36969); test: Primary qHTS Assay for Inhibitors of Recombinant Selenoprotein Glutathione Peroxidase 4 (GPX4) (AID 1845192); also: nearly all actives have a fitted effect of over 65% in size
Phospholipid hydroperoxide glutathione peroxidase GPX4 (Homo sapiens), sequence (P36969 whole entry, looked up): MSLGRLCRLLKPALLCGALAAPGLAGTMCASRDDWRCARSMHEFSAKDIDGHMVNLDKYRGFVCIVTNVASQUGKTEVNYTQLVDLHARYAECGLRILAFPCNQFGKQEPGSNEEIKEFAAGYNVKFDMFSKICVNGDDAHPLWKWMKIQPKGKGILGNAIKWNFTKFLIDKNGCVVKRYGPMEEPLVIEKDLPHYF
Summary of the method: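 NADPH consumption followed by fluorescence at 340/450 nm, t=0 and after 15 min at room temperature. Reaction started with cumene hydroperoxide (0.5 mM final) after 30 min compound–GPX4 preincubation; final 200 nM GPX4, 100 nM GR, 1 mM GSH, 0.5 mM NADPH.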

[19] = biological target: Estrogen receptor (Homo sapiens) (UniProt P03372); test: qHTS assay for small molecule agonists of estrogen receptor alpha signaling (AID 588514; calls by dose curve;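 also: 0% = vehicle only and 100% = reference agonist; nearly all actives have a fitted effect of over 70% in size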)
Estrogen receptor (Homo sapiens), sequence (P03372 whole entry, looked up): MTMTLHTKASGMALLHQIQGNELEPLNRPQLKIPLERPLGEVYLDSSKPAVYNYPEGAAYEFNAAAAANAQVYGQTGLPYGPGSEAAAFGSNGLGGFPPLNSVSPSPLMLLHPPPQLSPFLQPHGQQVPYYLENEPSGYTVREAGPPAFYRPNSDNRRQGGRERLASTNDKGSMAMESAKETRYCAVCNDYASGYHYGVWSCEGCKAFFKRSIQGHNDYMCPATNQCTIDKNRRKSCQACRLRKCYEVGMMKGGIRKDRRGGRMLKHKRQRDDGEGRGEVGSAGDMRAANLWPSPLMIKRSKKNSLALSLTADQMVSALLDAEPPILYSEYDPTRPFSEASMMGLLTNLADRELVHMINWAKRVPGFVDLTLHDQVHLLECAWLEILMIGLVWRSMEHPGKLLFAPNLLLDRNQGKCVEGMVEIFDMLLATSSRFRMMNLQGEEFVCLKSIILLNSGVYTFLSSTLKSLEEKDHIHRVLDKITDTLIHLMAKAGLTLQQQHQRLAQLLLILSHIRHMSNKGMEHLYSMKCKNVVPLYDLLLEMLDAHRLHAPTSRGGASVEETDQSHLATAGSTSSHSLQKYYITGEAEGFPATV
Summary of the method: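 Read-out: CCF4 fluorescence from a beta-lactamase reporter in ER-alpha-UAS-bla HEK 293 cells after 18 hrs of compound exposure at 37 C. Normalized to 20 nM 17-beta-estradiol (100%) and DMSO (0%).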

[20] = biological target: Glucocorticoid receptor (Homo sapiens) (UniProt P04150); test: qHTS assay for small molecule agonists of glucocorticoid receptor signaling (AID 588532; active = well fitted curve in the direction sought with a large enough effect in the signal ratio, with a control signal flat; the % refers to the signal ratio;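 also: 100% = dexamethasone at 0.1 µM and 0% = DMSO only wells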); conditions: HeLa MMTV-bla, beta-lactamase ratio, agonist, 18 h; stronger effect = higher value; percent of dexamethasone control, DMSO zero
Summary of the method: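 Agonist-mode qHTS: GRE-driven beta-lactamase in HeLa cells exposed 18 h to titrated compounds (up to 92 uM), then CCF4 ratio read after 2 h at RT; Hill-fitted EC50, efficacy relative to 0.1 uM dexamethasone.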

[21] = biological target: Vitamin D3 receptor (Homo sapiens) (UniProt P11473); test: qHTS assay for small molecule antagonists of vitamin D receptor signaling (AID 588541; calls by dose curve;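 also: receptor activated by calcitriol during compound treatment; series mostly up to about 77 µM; % is scaled to controls: 0 for no effect and ±100 for the full control effect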)
Vitamin D3 receptor (Homo sapiens), sequence (P11473 whole entry, looked up): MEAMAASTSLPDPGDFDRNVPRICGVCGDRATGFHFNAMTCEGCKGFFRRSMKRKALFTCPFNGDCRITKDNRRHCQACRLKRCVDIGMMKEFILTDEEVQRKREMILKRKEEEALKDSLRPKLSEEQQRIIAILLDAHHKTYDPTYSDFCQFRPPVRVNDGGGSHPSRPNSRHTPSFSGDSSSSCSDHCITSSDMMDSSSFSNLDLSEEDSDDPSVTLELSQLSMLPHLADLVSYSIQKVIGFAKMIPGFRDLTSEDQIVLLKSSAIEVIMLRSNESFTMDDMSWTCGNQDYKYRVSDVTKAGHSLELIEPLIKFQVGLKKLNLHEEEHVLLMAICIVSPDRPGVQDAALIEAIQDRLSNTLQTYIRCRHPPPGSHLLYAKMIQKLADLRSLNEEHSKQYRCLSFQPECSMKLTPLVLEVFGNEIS
Summary of the method: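 Antagonist-mode beta-lactamase reporter assay: HEK293T VDR-UAS-bla cells were exposed to titrated compound alongside 1-alpha,25-dihydroxyvitamin D3 at 3 nM final for 16 h. Values were normalized to the 50 nM agonist control and DMSO basal, with IC50 and efficacy from Hill equation fits.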

[22] = biological target: Vitamin D3 receptor (Homo sapiens) (UniProt P11473); test: qHTS assay for small molecule agonists of vitamin D receptor signaling (AID 588543; calls by dose curve;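 also: 0% = DMSO basal and 100% = reference agonist control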)
Summary of the method: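 Measured: β-lactamase reporter activity (CCF4, 405 nm excitation, 460/530 nm emission) in HEK293T VDR-UAS-bla cells after 16 h compound exposure at 37 °C. Normalization against 50 nM 1α,25-dihydroxyvitamin D3 and DMSO; Hill-fit EC50.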

[23] = qHTS assay for small molecule agonists of retinoid X receptor alpha signaling (AID 588544; calls by dose curve;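 as to activation: 0% = DMSO basal wells and 100% = reference agonist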); conditions: HEK293T RXRa-UAS-bla, beta-lactamase reporter, 18 h; 530 nm emission
[24] = biological target: Retinoic acid receptor RXR-alpha (Homo sapiens) (UniProt P19793); test: as above
Retinoic acid receptor RXR-alpha (Homo sapiens), sequence (P19793 whole entry, looked up): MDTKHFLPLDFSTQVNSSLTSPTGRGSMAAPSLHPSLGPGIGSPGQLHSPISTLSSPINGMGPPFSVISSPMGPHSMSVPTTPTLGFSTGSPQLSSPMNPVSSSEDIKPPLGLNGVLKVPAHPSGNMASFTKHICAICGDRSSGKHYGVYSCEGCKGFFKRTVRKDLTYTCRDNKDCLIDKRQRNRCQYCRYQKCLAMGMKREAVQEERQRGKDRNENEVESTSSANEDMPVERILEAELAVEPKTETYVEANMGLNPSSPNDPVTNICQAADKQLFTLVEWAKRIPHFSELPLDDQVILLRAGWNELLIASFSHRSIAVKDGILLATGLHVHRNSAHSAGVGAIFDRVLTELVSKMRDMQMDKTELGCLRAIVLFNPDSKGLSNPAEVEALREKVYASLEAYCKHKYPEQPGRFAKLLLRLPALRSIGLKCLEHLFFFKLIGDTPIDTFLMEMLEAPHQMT

[25] = biological target: Thyroid hormone receptor beta (Homo sapiens) (UniProt P10828); test: qHTS assay for small molecule agonists of thyroid hormone receptor beta signaling (AID 588545; calls by dose curve)
Summary of the method: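 Cells (2500/well) were seeded, incubated 4 hrs at 37 C, dosed with a compound series, incubated 18 hrs, loaded with CCF4 dye for 2 hrs at RT, then read for fluorescence. Data were scaled between DMSO (0%) and 10 nM T3 (100%).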

[26] = qHTS assay for small molecule antagonists of retinoid X receptor alpha signaling (AID 588546; active = well fitted inhibition curve with a large enough effect in the signal ratio, with a control signal flat, not every such curve was filed as active; the % refers to the signal ratio;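 also: cells stimulated with 9-cis-retinoic acid as agonist; % is scaled to controls: 0 for no effect and ±100 for the full control effect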); conditions: HEK293T RXRa-UAS-bla, beta-lactamase ratio, antagonist mode; measured here: W530 green channel, cytotoxicity proxy
Summary of the method: (§4)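 Beta-lactamase reporter inhibition, read as CCF4 fluorescence ratio (ex 405, em 460/530 nm) after 2 h at RT. HEK293T UAS-bla cells, 2500/well, were stimulated with 9-cis-RA at 500 or 100 nM final alongside test compound for 18 h at 37 C.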

[27] = biological target: Retinoic acid receptor RXR-alpha (Homo sapiens) (UniProt P19793); test: as above; conditions: HEK293T RXRa-UAS-bla, beta-lactamase ratio, antagonist mode
Summary of the method: as §4

[28] = qHTS assay for small molecule activators of the p53 signaling pathway (AID 651743; active = well fitted activation curve with a large enough effect in the signal ratio, not every such curve was filed as active; the % refers to the signal ratio; also: series mostly up to about 92 µM; % of control where 0% means no effect); conditions: HCT-116 p53RE-bla, beta-lactamase FRET ratio, 16 h; activation: stronger effect = higher value
Summary of the method: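 A beta-lactamase reporter under p53 response element control, stably carried by HCT-116 cells, reported pathway activation. Test compounds were applied for 16 hours at 37 C, and fluorescence was measured 2 hours after adding the B/G FRET substrate.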

[29] = qHTS assay for environmental chemicals that activate the Aryl hydrocarbon Receptor (AhR) signaling pathway (AID 651777); conditions: 1A2-DRE human hepatoma cells, luciferase, 24 h; activation: stronger effect = higher value; also: % of control where 0% means no effect; nearly all actives have a fitted effect of over 15% in size
Summary of the method: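 1A2-DRE human hepatoma reporter line; 1,200 cells/well; cmpd or DMSO 24 h, 37 C/5% CO2; One-Glo 30 min RT; luciferase lum.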

[30] = biological target: Peroxisome proliferator-activated receptor alpha (Homo sapiens) (UniProt Q07869); test: qHTS assay for small molecule agonists of the peroxisome proliferator-activated receptor alpha (PPARalpha) signaling pathway (AID 651778); conditions: PathHunter PPARalpha complementation, chemiluminescence, 6 h; max response: stronger effect = higher value; also: % of control where 0% means no effect
Summary of the method: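 Chemiluminescence from complemented enzyme reported PPARalpha activation in cells after 6 hr of compound treatment at 37 C. The detection reagent was incubated for 60 min at room temperature, and compounds were scored as agonists.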

[31] = qHTS assay for small molecule agonists of the antioxidant response element (ARE) signaling pathway measured by Nrf2-dependant transcriptional activity - cell viability counter screen (AID 720653; active = well fitted curve in the direction sought with a large enough effect in the repeat runs; an effect the other way counts as inactive or inconclusive; also: % is scaled to controls: 0 for no effect and ±100 for the full control effect); conditions: ARE-bla HepG2 viability, CellTiter-Glo ATP luminescence, 16 h; max response: stronger effect = lower value
Summary of the method: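 Cytotoxicity counter screen: intracellular ATP quantified by CellTiter-Glo luminescence in the same ARE-bla HepG2 plates, after 16 h compound exposure and a 2 h beta-lactamase substrate step.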

[32] = qHTS assay for cell viability of HEK293 cells (AID 743288); conditions: ATP luminescence (CellTiter-Glo), 18 h; max response: stronger effect = lower value; also: % is scaled to controls: 0 for no effect and ±100 for the full control effect; nearly all actives have a fitted effect of over 50% in size
Summary of the method: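 HEK293, 18 h, 37 C, ATP luminescence. Cells at 2,000/well were allowed at least 5 h to settle before dosing; CellTiter-Glo developed 30 min at RT.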

[33] = qHTS assay for cell viability of the p53RE-bla HCT-116 cell line (AID 743292); also: % is scaled to controls: 0 for no effect and ±100 for the full control effect; nearly all actives have a fitted effect of over 55% in size
Summary of the method: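 HCT-116 p53RE-bla cells seeded 4,000/well; 5 h at 37 C; compound (DMSO) added; 16 h at 37 C; CellTiter-Glo added, 30 min RT; luminescence read.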

[34] = biological target: Nuclear receptor subfamily 1 group I member 2 (Rattus norvegicus) (UniProt Q9R1A7); test: qHTS assay for small molecule activators of the rat pregnane X receptor (rPXR) signaling pathway (AID 651751; call rule not given here; also: 0% is about no effect); conditions: rPXR reporter cells, luciferase (One-Glo), 24 h
Nuclear receptor subfamily 1 group I member 2 (Rattus norvegicus), sequence (Q9R1A7 whole entry, looked up): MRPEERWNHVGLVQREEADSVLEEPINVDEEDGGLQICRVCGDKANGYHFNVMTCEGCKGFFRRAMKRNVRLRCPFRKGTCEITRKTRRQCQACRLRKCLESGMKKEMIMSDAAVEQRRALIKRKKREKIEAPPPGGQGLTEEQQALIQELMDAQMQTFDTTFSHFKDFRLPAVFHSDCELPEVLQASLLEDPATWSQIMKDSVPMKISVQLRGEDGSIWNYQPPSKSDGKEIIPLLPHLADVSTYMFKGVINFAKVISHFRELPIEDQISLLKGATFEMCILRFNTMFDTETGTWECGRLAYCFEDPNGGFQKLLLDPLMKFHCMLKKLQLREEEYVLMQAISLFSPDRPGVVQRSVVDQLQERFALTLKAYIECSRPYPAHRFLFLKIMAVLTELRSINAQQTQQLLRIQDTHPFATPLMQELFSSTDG

[35] = qHTS assay for small molecule activators of the human pregnane X receptor (PXR) signaling pathway (AID 720659; call rule not given here; also: 0% is about no effect)

COc1cc(-c2oc3cc(O)cc(O)c3c(=O)c2O)ccc1O
inactive: Potency [1] | outcome [2] | outcome [3] | Potency [4] | outcome [5] | outcome [6] | max response [11] -5.64% | outcome [12] | Potency [13] | outcome [14] | outcome [15]
active: Potency [7] 11.2 µM | Potency [8] 4.47 µM | Potency [9] 4.47 µM | Potency [10] 7.94 µM

O=C(NO)c1cccc(C(=O)NCCc2ccccc2)c1
inactive: Potency [1] | Potency [16]

CC(C)[C@H](NC(=O)OCc1ccccc1)C(=O)N[C@@H](C)C(=O)N[C@@H](CC(=O)O)C(=O)CF
inactive: Potency [1] | Potency [16]

COc1cc(O)c(CC=C(C)C)c2c1C(=O)CC(c1ccc(O)cc1)O2 (stereo not given)
inactive: Potency [1]

O=C(O)CCCN1CCC(O[C@@H](c2ccc(Cl)cc2)c2ccccn2)CC1
inactive: Potency [1] | Potency [17] | Potency [18]

Cc1cccc2c3c(ccc12)C1=C(C(=O)C3=O)[C@@H](C)CO1
inactive: Potency [1]

O=C(O)[C@H]1C2CCC(CC2)[C@@H]1Nc1nc(-c2c[nH]c3ncc(F)cc23)ncc1F
inactive: Potency [1] | Potency [16]

O=C(O[C@@H]1Cc2c(O)cc(O)cc2O[C@@H]1c1cc(O)c(O)c(O)c1)c1cc(O)c(O)c(O)c1
active: Potency [16] 0.163 µM
-0.202%: max response [23]
inactive: Potency [19] | activation [20] 4.83% | outcome [21] | outcome [22] | outcome [24] | outcome [25] | max response [27] -1.14% | activation [28] -1.73% | activation [29] -3.33% | max response [30] -1.73% | max response [31] -12.8% | max response [32] -1.55% | Potency [33] | Potency [1] | max response [34] -1.38% | outcome [35]
-13.5%: max response [26]

Source: PubChem BioAssay (NCATS)
